# Results as given in PubChem BioAssay (EPA / NIEHS).
# Records with an inconclusive call do not appear. Activity calls are given as the source filed them. How the source made its calls: active means hit-call score of the fitted dose curve at least 0.9, where 1 is the maximum; inconclusive means response in the unintended direction; inactive means score below 0.9.
# Columns and labels:
# [1] = target: human Serotonin, 5-Hydroxytryptamine Receptor 6 (5HT6), HTR6 (gene 3362) (UniProt P50406); assay: NVS_GPCR_h5HT6: NovaScreen (NVS) G Protein-Coupled Receptor Assay for human Serotonin, 5-Hydroxytryptamine Receptor 6 (5HT6) (AID 2283253)
# Sequence of human Serotonin, 5-Hydroxytryptamine Receptor 6 (5HT6), HTR6 (gene 3362) (P50406 whole entry, looked up): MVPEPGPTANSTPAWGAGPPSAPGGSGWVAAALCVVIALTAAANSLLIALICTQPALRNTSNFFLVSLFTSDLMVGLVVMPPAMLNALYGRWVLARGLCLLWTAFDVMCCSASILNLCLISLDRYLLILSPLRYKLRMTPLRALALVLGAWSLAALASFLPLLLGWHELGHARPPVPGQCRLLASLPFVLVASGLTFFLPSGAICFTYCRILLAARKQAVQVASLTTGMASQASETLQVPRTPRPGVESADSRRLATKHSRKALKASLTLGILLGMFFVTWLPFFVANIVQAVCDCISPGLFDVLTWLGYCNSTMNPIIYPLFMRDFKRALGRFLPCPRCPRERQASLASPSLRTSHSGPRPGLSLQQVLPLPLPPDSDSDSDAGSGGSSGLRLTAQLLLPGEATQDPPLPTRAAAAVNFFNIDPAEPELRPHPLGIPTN
# Procedure, shortened: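 Filter scintillation counting of radioligand displacement from HEK293-expressed 5HT6, 1 hour post-dose, with loss of signal relative to DMSO. Single 25 uM duplicates first, with concentration series for confirmation.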
# [2] = target: guinea pig Opioid, Kappa 1 Receptor (OpiateK), OPRK1 (gene 100135587) (UniProt P41144); assay: NVS_GPCR_gOpiateK: NovaScreen (NVS) G Protein-Coupled Receptor Assay for guinea pig Opioid, Kappa 1 Receptor (OpiateK) (AID 2283252);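 further: active means reduced radioligand binding relative to DMSO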
# Sequence of guinea pig Opioid, Kappa 1 Receptor (OpiateK), OPRK1 (gene 100135587) (P41144 whole entry, looked up): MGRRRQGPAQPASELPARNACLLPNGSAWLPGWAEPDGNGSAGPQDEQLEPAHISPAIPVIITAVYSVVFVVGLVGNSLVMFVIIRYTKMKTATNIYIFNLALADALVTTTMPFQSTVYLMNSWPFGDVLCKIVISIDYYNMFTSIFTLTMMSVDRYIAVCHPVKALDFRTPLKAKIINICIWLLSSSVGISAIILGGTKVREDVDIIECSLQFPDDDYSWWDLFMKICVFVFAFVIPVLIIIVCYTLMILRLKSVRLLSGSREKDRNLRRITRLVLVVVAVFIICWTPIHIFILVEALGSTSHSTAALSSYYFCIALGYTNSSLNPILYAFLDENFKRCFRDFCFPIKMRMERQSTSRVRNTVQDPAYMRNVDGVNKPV
# Procedure, shortened: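 Radioligand binding to kappa opioid receptor in guinea pig cerebellar membranes, read by filtration and scintillation at 2 h. Compounds first tested in duplicate at 25 uM, then actives in concentration series; signal loss fitted against DMSO.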
# [3] = target: human Adenosine A1 Receptor (AdoRA1), ADORA1 (gene 134) (UniProt P30542); assay: NVS_GPCR_hAdoRA1: NovaScreen (NVS) G Protein-Coupled Receptor Assay for human Adenosine A1 Receptor (AdoRA1) (AID 2283254)
# Sequence of human Adenosine A1 Receptor (AdoRA1), ADORA1 (gene 134) (P30542 whole entry, looked up): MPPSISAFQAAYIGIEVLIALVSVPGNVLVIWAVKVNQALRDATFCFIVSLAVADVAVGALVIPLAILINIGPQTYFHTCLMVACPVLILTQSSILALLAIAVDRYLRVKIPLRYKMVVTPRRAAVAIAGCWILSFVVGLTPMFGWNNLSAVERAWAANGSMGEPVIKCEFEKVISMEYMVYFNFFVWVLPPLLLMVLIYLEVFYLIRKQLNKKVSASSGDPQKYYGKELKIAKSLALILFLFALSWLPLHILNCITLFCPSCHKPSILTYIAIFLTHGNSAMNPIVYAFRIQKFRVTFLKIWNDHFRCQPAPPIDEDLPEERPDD
# Procedure, shortened: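 Hum. cortical membranes + radioligand, cmpd 1 h; filtration, scintillation count. Readout = decrease vs DMSO. Primary 25 uM dup; hits → conc. series.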
# [4] = target: human Serotonin, 5-Hydroxytryptamine Receptor 2A (5HT2A), HTR2A (gene 3356) (UniProt P28223); assay: NVS_GPCR_h5HT2A: NovaScreen (NVS) G Protein-Coupled Receptor Assay for human Serotonin, 5-Hydroxytryptamine Receptor 2A (5HT2A) (AID 2283249)
# Sequence of human Serotonin, 5-Hydroxytryptamine Receptor 2A (5HT2A), HTR2A (gene 3356) (P28223 whole entry, looked up): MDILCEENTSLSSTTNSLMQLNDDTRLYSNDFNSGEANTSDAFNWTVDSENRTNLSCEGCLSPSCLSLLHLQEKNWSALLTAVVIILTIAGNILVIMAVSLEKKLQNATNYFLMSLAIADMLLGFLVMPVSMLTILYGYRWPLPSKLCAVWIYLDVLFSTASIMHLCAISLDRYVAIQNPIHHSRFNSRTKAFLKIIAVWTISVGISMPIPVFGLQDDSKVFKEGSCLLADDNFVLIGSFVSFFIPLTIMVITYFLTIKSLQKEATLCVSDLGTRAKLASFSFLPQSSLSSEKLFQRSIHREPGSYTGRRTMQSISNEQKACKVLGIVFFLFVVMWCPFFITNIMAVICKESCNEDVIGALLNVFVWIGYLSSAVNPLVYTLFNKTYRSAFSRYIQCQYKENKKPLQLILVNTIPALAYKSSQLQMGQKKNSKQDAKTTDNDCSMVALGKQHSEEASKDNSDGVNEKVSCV
# Procedure, shortened: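 Radioligand displacement on human cortex tissue extract, counted by filtration and scintillation 1.5 h post-dosing. Initial single-concentration screen at 25 uM in duplicate, concentration series in follow-up; DMSO as baseline.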
# [5] = target: human Serotonin, 5-Hydroxytryptamine Receptor 5A (5HT5A), HTR5A (gene 3361) (UniProt P47898); assay: NVS_GPCR_h5HT5A: NovaScreen (NVS) G Protein-Coupled Receptor Assay for human Serotonin, 5-Hydroxytryptamine Receptor 5A (5HT5A) (AID 2283251)
# Sequence of human Serotonin, 5-Hydroxytryptamine Receptor 5A (5HT5A), HTR5A (gene 3361) (P47898 whole entry, looked up): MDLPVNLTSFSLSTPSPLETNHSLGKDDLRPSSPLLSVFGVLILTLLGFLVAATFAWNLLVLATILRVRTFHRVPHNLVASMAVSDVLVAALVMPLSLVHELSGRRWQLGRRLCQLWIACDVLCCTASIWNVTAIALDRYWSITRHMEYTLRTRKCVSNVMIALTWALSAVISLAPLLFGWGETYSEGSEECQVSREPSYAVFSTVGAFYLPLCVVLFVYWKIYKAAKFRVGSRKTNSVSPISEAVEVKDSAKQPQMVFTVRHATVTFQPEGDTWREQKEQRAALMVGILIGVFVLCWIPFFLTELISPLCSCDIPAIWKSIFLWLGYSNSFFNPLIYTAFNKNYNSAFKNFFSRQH
# Procedure, shortened: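 Membranes from HEK293 cells, radioligand binding read by filtration and scintillation after 1 h. Single-concentration duplicate testing at 25 uM, then concentration-response for actives; positive-direction fitting relative to DMSO.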
# [6] = target: human Serotonin, 5-Hydroxytryptamine Receptor 7 (5HT7), HTR7 (gene 3363) (UniProt P34969); assay: NVS_GPCR_h5HT7: NovaScreen (NVS) G Protein-Coupled Receptor Assay for human Serotonin, 5-Hydroxytryptamine Receptor 7 (5HT7) (AID 2283255);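 further: hits reduce specific radioligand binding relative to DMSO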
# Sequence of human Serotonin, 5-Hydroxytryptamine Receptor 7 (5HT7), HTR7 (gene 3363) (P34969 whole entry, looked up): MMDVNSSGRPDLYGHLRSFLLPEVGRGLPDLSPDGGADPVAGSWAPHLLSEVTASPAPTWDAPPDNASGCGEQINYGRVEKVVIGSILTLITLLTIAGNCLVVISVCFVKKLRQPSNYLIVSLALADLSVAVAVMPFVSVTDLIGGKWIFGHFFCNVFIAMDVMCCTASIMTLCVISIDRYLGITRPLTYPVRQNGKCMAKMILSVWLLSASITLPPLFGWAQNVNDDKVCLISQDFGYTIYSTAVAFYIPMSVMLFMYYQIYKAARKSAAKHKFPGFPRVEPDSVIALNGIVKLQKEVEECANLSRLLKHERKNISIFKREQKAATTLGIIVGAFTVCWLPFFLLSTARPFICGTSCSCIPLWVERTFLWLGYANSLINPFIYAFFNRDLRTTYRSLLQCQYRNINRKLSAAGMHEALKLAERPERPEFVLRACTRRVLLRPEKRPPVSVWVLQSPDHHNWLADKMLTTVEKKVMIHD
# Procedure, shortened: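 Filter-bound radioactivity counted after 1 h, with loss of specific radioligand binding fitted against DMSO. Membrane protein came from CHO cells expressing human 5HT7. Chemicals were tested first at 25 uM in duplicate, then in concentration series if active.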
# [7] = target: human Adrenergic, Alpha 2A Receptor (Adra2A), ADRA2A (gene 150) (UniProt P08913); assay: NVS_GPCR_hAdra2A: NovaScreen (NVS) G Protein-Coupled Receptor Assay for human Adrenergic, Alpha 2A Receptor (Adra2A) (AID 2283257)
# Sequence of human Adrenergic, Alpha 2A Receptor (Adra2A), ADRA2A (gene 150) (P08913 whole entry, looked up): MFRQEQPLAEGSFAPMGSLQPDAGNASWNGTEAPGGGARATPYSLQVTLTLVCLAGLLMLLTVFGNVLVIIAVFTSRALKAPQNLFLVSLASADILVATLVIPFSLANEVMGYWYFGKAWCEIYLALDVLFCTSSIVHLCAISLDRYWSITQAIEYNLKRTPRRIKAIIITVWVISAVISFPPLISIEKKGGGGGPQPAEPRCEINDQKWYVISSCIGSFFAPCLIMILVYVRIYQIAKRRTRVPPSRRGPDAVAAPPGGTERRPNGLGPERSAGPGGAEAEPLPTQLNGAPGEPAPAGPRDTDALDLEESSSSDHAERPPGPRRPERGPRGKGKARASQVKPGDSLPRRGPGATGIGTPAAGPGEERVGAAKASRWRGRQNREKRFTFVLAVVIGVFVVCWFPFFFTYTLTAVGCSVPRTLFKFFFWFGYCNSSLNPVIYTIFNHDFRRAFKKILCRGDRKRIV
# Experimental: NVS_GPCR_hAdra2A is a biochemical, single-readout assay that uses extracted gene-proteins from HT29 in a cell-free assay. Measurements were taken 1 hour after chemical dosing in a 48-well plate.NVS_GPCR_hAdra2A is one of one assay component(s) measured or calculated from the NVS_GPCR_hAdra2A assay. It is designed to make measurements of radioligand binding, a form of binding reporter, as detected with scintillation counting signals by Filter-based radiodetection technology.Data from the assay component NVS_GPCR_hAdra2A was analyzed into 1 assay endpoint. This assay endpoint, NVS_GPCR_hAdra2A, was analyzed in the positive analysis fitting direction relative to DMSO as the negative control and baseline of activity. […] Furthermore, this assay endpoint can be referred to as a primary readout, because the performed assay has only produced 1 assay endpoint. […]
# Binding assays used specific radioligands (tritiated, iodinated) with non-radioactive competitive displacement ligands in agonist or antagonist protocols (as indicated) and various reference compounds and inhibitors to titrate specific binding to receptors and transporters. Most enzyme assays (CYPs, kinases, phosphatases, proteases, HDACs) used recombinant protein and specific substrates (fluorescence mostly, some colorimetric and radioactive) and inhibitors, followed by a biochemical separation of substrate and product. […]
# [8] = test system: guinea pig Muscarinic, Peripheral (Mperiperal) Receptor, Non-selective Binding, gene 100379235; assay: NVS_GPCR_gMPeripheral_NonSelective: NovaScreen (NVS) G Protein-Coupled Receptor Assay for guinea pig Muscarinic, Peripheral (Mperiperal) Receptor, Non-selective Binding (AID 2283250)
# Procedure, shortened: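 Screened in duplicate at 25 uM, hits retested in concentration series to 50 uM max, using bladder membrane radioligand displacement from guinea pig. Filtration and scintillation counting 1 h post-dose, fitted relative to DMSO.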
# [9] = target: human Adenosine A2a Receptor (AdoRA2a), ADORA2A (gene 135) (UniProt P29274); assay: NVS_GPCR_hAdoRA2a: NovaScreen (NVS) G Protein-Coupled Receptor Assay for human Adenosine A2a Receptor (AdoRA2a) (AID 2283256)
# Sequence of human Adenosine A2a Receptor (AdoRA2a), ADORA2A (gene 135) (P29274 whole entry, looked up): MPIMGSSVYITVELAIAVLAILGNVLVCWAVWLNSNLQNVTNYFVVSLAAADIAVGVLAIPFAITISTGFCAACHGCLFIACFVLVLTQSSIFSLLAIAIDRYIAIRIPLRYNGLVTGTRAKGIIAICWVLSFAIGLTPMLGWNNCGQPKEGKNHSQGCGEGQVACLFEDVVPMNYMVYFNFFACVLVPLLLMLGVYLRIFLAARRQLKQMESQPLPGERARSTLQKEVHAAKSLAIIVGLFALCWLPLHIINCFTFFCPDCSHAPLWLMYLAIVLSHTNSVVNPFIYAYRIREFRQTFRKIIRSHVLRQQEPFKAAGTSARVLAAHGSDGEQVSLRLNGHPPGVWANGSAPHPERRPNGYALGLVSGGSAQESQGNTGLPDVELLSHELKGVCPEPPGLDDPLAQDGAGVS
# Procedure, shortened: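 Compounds screened in duplicate at 25 uM, with actives followed up in concentration series, for displacement of a radioligand from HEK293-derived receptor protein. Bound counts read by filter scintillation at 1.5 hours, DMSO as baseline.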
# [10] = target: guinea pig Leukotriene D4 Receptor (LTD4), CYSLTR1 (gene 100135514) (UniProt Q2NNR5); assay: NVS_GPCR_gLTD4: NovaScreen (NVS) G Protein-Coupled Receptor Assay for guinea pig Leukotriene D4 Receptor (LTD4) (AID 2283248)
# Sequence of guinea pig Leukotriene D4 Receptor (LTD4), CYSLTR1 (gene 100135514) (Q2NNR5 whole entry, looked up): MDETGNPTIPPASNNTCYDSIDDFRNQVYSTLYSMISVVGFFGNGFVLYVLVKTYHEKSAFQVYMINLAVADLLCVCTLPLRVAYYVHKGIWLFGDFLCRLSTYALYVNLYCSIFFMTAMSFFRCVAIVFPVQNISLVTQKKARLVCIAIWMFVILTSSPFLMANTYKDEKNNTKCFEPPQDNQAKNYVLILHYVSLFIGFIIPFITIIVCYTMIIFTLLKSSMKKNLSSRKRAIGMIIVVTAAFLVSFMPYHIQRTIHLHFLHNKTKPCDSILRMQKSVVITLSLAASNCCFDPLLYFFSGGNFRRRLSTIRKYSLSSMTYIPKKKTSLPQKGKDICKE
# Procedure, shortened: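 Guinea pig lung membrane preparation; bound radioligand measured by filter scintillation after 1 h, loss of signal versus DMSO marking displacement. Compounds tested at 25 uM in duplicate, hits retested to max 50 uM.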
compound,measurement,setting,value
CC(C)N(C(=O)SCC(Cl)=C(Cl)Cl)C(C)C,outcome,[1],inactive
COc1ccc(C(=CC(=O)N2CCOCC2)c2ccc(Cl)cc2)cc1OC,outcome,[2],inactive
same,AC50,[3],14.2 µM (active)
CC[C@H](C)[C@H]1O[C@]2(C=C[C@@H]1C)C[C@@H]1C[C@@H](C/C=C(\C)[C@@H](O[C@H]3C[C@H](OC)[C@@H](O[C@H]4C[C@H](OC)[C@@H](NC)[C@H](C)O4)[C@H](C)O3)[C@@H](C)/C=C/C=C3\CO[C@@H]4[C@H](O)C(C)=C[C@@H](C(=O)O1)[C@]34O)O2,AC50,[4],26.9 µM (active)
same,AC50,[5],7.94 µM (active)
same,AC50,[2],25 µM (active)
same,AC50,[1],13.9 µM (active)
same,AC50,[6],4.29 µM (active)
same,AC50,[7],26.8 µM (active)
N#CSCSC#N,AC50,[8],7.4 µM (active)
same,AC50,[2],38.7 µM (active)
Cc1cc(C2CC2)nc(Nc2ccccc2)n1,outcome,[8],inactive
same,AC50,[3],9.57 µM (active)
same,AC50,[6],25 µM (active)
same,AC50,[9],14.1 µM (active)
CCNc1nc(Cl)nc(NC(C)(C)C#N)n1,AC50,[3],4.08 µM (active)
same,AC50,[9],5.75 µM (active)
C=C(C)[C@H]1Cc2c(ccc3c2O[C@@H]2COc4cc(OC)c(OC)cc4[C@@H]2C3=O)O1,outcome,[5],inactive
same,AC50,[1],1.13 µM (active)
CC(C)[C@H](C(=O)O[C@H](C#N)c1cccc(Oc2ccccc2)c1)c1ccc(Cl)cc1,AC50,[5],6.96 µM (active)
same,AC50,[6],6.87 µM (active)
FC(F)C(F)(F)OCC(Cn1cncn1)c1ccc(Cl)cc1Cl (centres undefined),outcome,[2],inactive
same,AC50,[3],25 µM (active)
CCOP(=O)(NC(C)C)Oc1ccc(SC)c(C)c1 (centres undefined),AC50,[2],16.3 µM (active)
O=[N+]([O-])c1cc(C(F)(F)F)c(Cl)c([N+](=O)[O-])c1Nc1ncc(C(F)(F)F)cc1Cl,AC50,[9],6.87 µM (active)
C#CCC1=C(C)C(OC(=O)C2C(C=C(C)C)C2(C)C)CC1=O (centres undefined),outcome,[3],inactive
Cc1ccn2nc(S(=O)(=O)Nc3c(F)cccc3F)nc2n1,outcome,[8],inactive
CNC(=O)Oc1cccc2c1OC(C)(C)O2,outcome,[5],inactive
CCc1cccc(C)c1N(C(=O)CCl)C(C)COC (centres undefined),AC50,[2],16.2 µM (active)
CC(Oc1cccc(Cl)c1)C(=O)O (centres undefined),outcome,[5],inactive
C[Si](Cn1cncn1)(c1ccc(F)cc1)c1ccc(F)cc1,AC50,[5],7.85 µM (active)
same,AC50,[2],25 µM (active)
same,AC50,[6],16.6 µM (active)
CCCOCC(=Nc1ccc(Cl)cc1C(F)(F)F)n1ccnc1,outcome,[10],inactive
same,outcome,[2],inactive
CC(COc1ccc(Oc2ccccc2)cc1)Oc1ccccn1 (centres undefined),outcome,[5],inactive
CCOP(=S)(OCC)Oc1cc(C)nc(C(C)C)n1,outcome,[10],inactive
CCOC(=O)COc1cc(-c2nn(C)c(OC(F)F)c2Cl)c(F)cc1Cl,outcome,[8],inactive
CCOC(=O)CC(SP(=O)(OC)OC)C(=O)OCC (centres undefined),outcome,[8],inactive
same,outcome,[3],inactive
same,outcome,[9],inactive
COP(=O)(OC)OC(Br)C(Cl)(Cl)Br (centres undefined),AC50,[10],0.00229 µM (active)
same,AC50,[2],33.3 µM (active)
same,AC50,[1],9.88 µM (active)
CCC(=O)Nc1ccc(Cl)c(Cl)c1,AC50,[1],7.47 µM (active)
same,AC50,[9],10 µM (active)
O=c1ccc(=O)[nH][nH]1,outcome,[5],inactive
CC(C)=CC1C(C(=O)OCN2C(=O)C3=C(CCCC3)C2=O)C1(C)C (centres undefined),outcome,[6],inactive
CSc1nc(NC(C)C)nc(NC(C)C)n1,AC50,[3],3.54 µM (active)
same,AC50,[9],4.59 µM (active)
CCOP(=S)(OCC)Oc1ccc2c(C)c(Cl)c(=O)oc2c1,outcome,[5],inactive
same,outcome,[7],inactive
O=C(O)c1cc(Oc2ccc(C(F)(F)F)cc2Cl)ccc1[N+](=O)[O-],outcome,[5],inactive
same,AC50,[9],7.71 µM (active)
